# A selection: hits, their analogues and other compounds. The true share with any hit is near 7.3%.
# ELG1 genotox: inducers of genotoxicity in HEK293T ELG1-luciferase cells; Potency, µM (titrated, usually from 46 µM), without a hit: at the top dose activity change, positive = activation, hits mostly activators; AID 504466; hit rate 1.3% among 330,000; HEK293T ELG1-luciferase reporter, luminescence, 16 h; note: % of control where 0% means no effect; nearly all actives have a fitted effect of over 60% in size
#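 Luminescence read-out: rising ELG1-luciferase signal, reflecting elevated ELG1 protein under genetic stress, flags genotoxic compounds. Cells were treated for 16 hr at 37 °C before ONE-Glo detection.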
# Rab9 promoter act: activators of Rab9 promoter | Huh7 Rab9 promoter-luciferase reporter, luminescence, 24 h | Potency, µM (highest dose often 9.22 µM), for inactives: at the top dose activation, negative = inhibition, hits mostly activators | hit rate 2.8% among 320,000; note: % of control where 0% means no effect; nearly all actives have a fitted effect of over 60% in size
#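 Luminescence read-out: Huh7 cells stably expressing Rab9-luciferase, treated 24 h with compound at 37 °C, then lysed with luciferase reagent for 10 min at ambient before reading.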
# NPC1 promoter act: activators of NPC1 promoter | Huh7 NPC1 promoter luciferase reporter, 24 h | Potency, µM (doses to about 9.22 µM), for inactives: at the highest dose activation, actives largely listed as activators | hit rate 2.4% among 320,000; note: % of control where 0% means no effect; nearly all actives have a fitted effect of over 60% in size
#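 Compounds in DMSO were transferred onto Huh7 NPC1-luciferase reporter cells pre-incubated 2 h; after 24 h at 37 °C, Amplite reagent was dispensed and luminescence recorded 10 min later.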
# SMN2 splice up: SMN2 splice variant enhancement; HEK293 SMN2-luciferase splicing reporter, luminescence, 30-36 h; Potency, µM (series often up to 46.1 µM), without a hit: top-dose activity change, positive = activation, usual class: activators; AID 1458; hit rate 2.8% among 210,000; note: % of control where 0% means no effect; nearly all actives have a fitted effect of over 55% in size
#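 qHTS luciferase splicing reporter: luminescence rises when SMN2 exon 7 is included in transfected HEK293 cells. Compound exposure lasted 30-36 h at 37C, with 4.5 mM final sodium butyrate as control, followed by a ONE-Glo read.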
# Luc counter: Kinase-Glo luciferase inhibition (counter-screen) | Q27757 | Kinase-Glo luciferase, ATP luminescence, 8 min | Potency, µM (doses to about 38.3 µM), inactives show at the top dose activity change, negative = inhibition, usual class: inhibitors | hit rate 0.28% among 200,000; note: % is set by controls: 0 for no effect and ±100 for the full control effect; nearly all actives have a fitted effect of over 60% in size
#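 Substrate mix (final 50 mM imidazole pH 7.2, 50 mM KCl, 7 mM MgCl2, 10 uM ATP, 0.01% Tween 20, 0.05% BSA) plus pin-tool compound, then Kinase-Glo detection mix; 8 min ambient, luminescence read.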
# FLuc counter: inhibits or activates purified firefly luciferase, miR-21 counter-screen | purified FLuc, Km substrates, luminescence inhibition | hit rate 6.9% among 360,000 | P08659 | Potency, µM (highest dose often 57.5 µM), for the others: at the top dose activity change, negative = inhibition, hits mostly inhibitors;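 note: plate controls were vehicle for no effect and reference inhibitor for full effect; nearly all actives have a fitted effect of over 55% in size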
# Target sequence (P08659 whole entry, looked up): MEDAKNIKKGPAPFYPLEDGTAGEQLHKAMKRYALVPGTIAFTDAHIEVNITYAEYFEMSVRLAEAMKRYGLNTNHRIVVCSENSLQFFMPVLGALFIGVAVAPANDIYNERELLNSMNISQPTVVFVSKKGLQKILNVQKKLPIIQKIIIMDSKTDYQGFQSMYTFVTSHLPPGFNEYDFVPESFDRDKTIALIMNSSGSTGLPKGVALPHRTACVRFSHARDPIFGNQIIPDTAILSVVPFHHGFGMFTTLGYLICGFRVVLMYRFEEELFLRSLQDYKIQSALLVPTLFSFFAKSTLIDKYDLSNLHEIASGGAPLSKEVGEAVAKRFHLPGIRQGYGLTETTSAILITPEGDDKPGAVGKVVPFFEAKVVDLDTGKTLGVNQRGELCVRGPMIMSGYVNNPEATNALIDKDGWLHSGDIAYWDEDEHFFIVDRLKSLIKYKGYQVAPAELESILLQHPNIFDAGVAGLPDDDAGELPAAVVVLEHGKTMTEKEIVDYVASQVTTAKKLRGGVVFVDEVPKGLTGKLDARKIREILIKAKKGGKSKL
#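 Purified P. pyralis luciferase, 10 nM final, with Km-level 10 uM D-luciferin and 10 uM ATP in 50 mM Tris acetate pH 7.5, 10 mM Mg acetate, 0.01% Tween-20, 0.05% BSA; 6-point qHTS titration about 60 µM downward; luminescence read.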
# * = called active by the depositor; u = inconclusive; x = not tested or not shown; ! = not active in a repeat; [ ] = another dose, or the depositor's remark. Calls come from the whole dose curve; as a rule, active = well fitted curve in the direction sought with a large enough effect; inconclusive = small, poorly fitted or top-dose-only effect, or another doubt; inactive = no such curve, though single readings can be large; an effect the other way counts as inactive or inconclusive. Potency is the fitted concentration of half-maximal effect.
SMILES,ELG1 genotox,Rab9 promoter act,NPC1 promoter act,SMN2 splice up,Luc counter,FLuc counter
CCCCNC(=O)c1c(-c2ccccc2)c(-c2ccccc2)nn(C)c1=O,x,x,x,-2%,x,-1%
CCc1ccccc1NC(=O)CN1C(=O)c2cccnc2Oc2ccc(Cl)cc21,x,x,x,x,x,-8%
Cc1cc(NCc2ccccn2)ccc1Br,13%,u,u,2%,-6%,15µM*
COc1ccccc1N1C(=O)c2ccc(C(=O)Nc3ccc(C(=O)O)cc3)cc2C1=O,1%,-3%,-3%,x,x,27µM*
CCc1cccc(C)c1NC(=O)CN1C(=O)C2(SCC(=O)N2c2cc(C)cc(C)c2)c2ccccc21 (stereo not drawn),x,x,x,x,x,4%
Cc1cc(NC(=O)c2ccccc2F)cc(C)c1OCC(=O)N1CCOCC1,7%,13%,-1%,x,x,9.5µM*
COc1ccc(CCN(C)C(=O)c2cc(-c3ccccc3)nc3ccccc23)cc1OC,-12%,18%,3%,x,x,15µM*
Cc1ccc(-c2nnc(SCC(=O)N3CCCC3)o2)cc1,u,u,u,14µM*,10%,24µM*
CCc1ccc(NC(=O)C(C)n2nnc3sc(-c4ccccc4)cc3c2=O)cc1 (stereo not drawn),x,x,x,10%,x,-16%
CC(=O)N1c2ccccc2C(C)(c2ccc(C)cc2)CC1(C)C (stereo not drawn),x,x,x,-17%,x,1%
CCCc1cc(NCc2ccccn2)n2c(nc3ccccc32)c1C#N,-10%,-10%,-1%,-19%,-8%,11µM*
COc1ccc(OC)c(/C=N/NC(=O)c2ccc(=O)[nH]n2)c1,-1%,5%,0%,x,x,2%
CCOc1ccc(/C=N/NS(=O)(=O)c2ccc(C)cc2)cc1OC,0%,2%,-1%,x,x,-2%
COc1ccc(NC(=O)c2cc(S(=O)(=O)N3CCCC(C)C3)cn2C)c(OC)c1 (stereo not drawn),x,x,x,x,x,-1%
C#CC(C)(C)NC(=O)c1ccc(-c2ccccc2F)cc1,u,u,u,x,x,19µM*
Cc1ccc(SCC(=O)N2CCOCC2)cc1,u,u,26%,11µM*,0%,u
Cc1cc2ccc(OC(=O)c3ccc(N=C(N)N)cc3)cc2oc1=O,x,x,x,1%[9.22 µM],-6%[7.66 µM],x
O=C(Nc1ccc(Br)cc1)NC1CCCCCCC1,u,4µM*,2.2µM*,x,x,6.7µM*
COc1ccc(/C=C/c2nc(C#N)c(N3CCN(c4ccccc4)CC3)o2)cc1OC,x,x,x,1%,x,-2%
O=C(O)c1cc(N=Nc2ccc([N+](=O)[O-])cc2)ccc1O,x,x,x,14µM*!,-3%[7.66 µM],x
Cc1ccc(OCc2nc(-c3ccccn3)no2)c(Br)c1,0.33µM*,0.28µM*,0.1µM*,-61%,10µM*,0.21µM*
CCc1ccc(N2Cc3ccccc3C2)cc1,u,3.5µM*,2.8µM*,x,x,6µM*
O=C(Cn1cc(SCc2c(F)cccc2Cl)c2ccccc21)N1CCCC1,x,x,x,x,x,17µM*
CC(=O)N1CCN(c2csc3ccc(Br)cc3c2=O)CC1,x,x,x,x,x,15µM*
COc1cccc(CNc2ncnc3c2nnn3C)c1,x,x,x,x,x,-6%
CCc1ccc(NCc2cc3cc4c(cc3n(CC(=O)Nc3ccc(Cl)cc3)c2=O)OCO4)cc1,x,x,x,x,x,-3%
COc1ccc(C)cc1NC(=O)c1cc2ccccc2o1,7%,-1%,5%,17%,-3%,15µM*
